Reference: PubChem BioAssay
The source made the active and inactive calls. Cut-off read from the data, not from the text of the source, unless noted: active = inhibition above about 80%; inactive = the rest.

Legend:
[1] = LFS_MB_P medulloblastoma growth inhibition, cell-based, chromothripsis tumors, cisplatin or BGB combos (AID 1671449); conditions: LFS_MB_P medulloblastoma cells;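 note: cells exposed for 96 hours; 0% = vehicle DMSO and 100% = killing by high DMSO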
[2] = HDN33 neuroblastoma growth inhibition, cell-based, chromothripsis tumors, cisplatin or BGB combos (AID 1671450); conditions: HDN33 neuroblastoma cells, stronger effect = higher value;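 note: cells exposed to compound for four days; 0% = vehicle DMSO and 100% = cell killing by high DMSO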
[3] = ICB984 medulloblastoma cell growth inhibition, synergistic combos for chromothripsis tumors, cisplatin or BGB combos (AID 1671451; call rule not given here;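 note: cells exposed for 96 hours before readout; 0% = vehicle DMSO and 100% = killing by high DMSO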); conditions: ICB984 medulloblastoma cells, drug combinations, stronger effect = higher value
[4] = LFS_MB_1R medulloblastoma cell growth inhibition, synergistic combos for chromothripsis tumors, cisplatin or BGB combos (AID 1671452); conditions: LFS_MB_1R medulloblastoma cells, stronger effect = higher value;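 note: cells exposed for 96 hours before readout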
[5] = HTB85 osteosarcoma cell growth inhibition, synergistic combos for chromothripsis tumors, BGB or cisplatin IC20 combos (AID 1671453); conditions: HTB85 osteosarcoma cells, drug combinations, stronger effect = higher value;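 note: cells exposed for 96 hours before readout; 0% = vehicle DMSO and 100% = high DMSO killing control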
[6] = CRL2098 osteosarcoma cell growth inhibition, synergistic combos for chromothripsis tumors, BGB or cisplatin IC20 combos (AID 1671454); conditions: CRL2098 osteosarcoma cells, drug combinations, stronger effect = higher value;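 note: cells exposed for 96 h before readout; 0% = vehicle DMSO and 100% = killing by high DMSO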
[7] = HD-MB03 medulloblastoma cell growth inhibition, synergistic combos for chromothripsis tumors, BGB or cisplatin IC20 combos (AID 1671455; in the data active = inhibition above about 83%;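 note: 0% = vehicle DMSO and 100% = high DMSO as cytotoxic control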); conditions: HD-MB03 medulloblastoma cells, stronger effect = higher value
[8] = UWB1.289 ovarian carcinoma cell growth inhibition, synergistic combos for chromothripsis tumors, BGB or cisplatin combos (AID 1671456); conditions: UWB1.289 ovarian carcinoma cells, stronger effect = higher value;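 note: cells exposed to compound for four days; 0% = vehicle DMSO and 100% = killing by high DMSO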
[9] = LFS_MB_2R medulloblastoma cell growth inhibition, synergistic combos for chromothripsis tumors, cisplatin combos (AID 1671457); conditions: LFS_MB_2R medulloblastoma cells, stronger effect = higher value;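 note: cells exposed to compound for four days before readout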
[10] = MDA-MB-436 breast carcinoma cell growth inhibition, synergistic combos for chromothripsis tumors, BGB or cisplatin combos (AID 1671458; call rule not given here;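 note: cells exposed for 96 hours; 0% = vehicle DMSO and 100% = killing by high DMSO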); conditions: MDA-MB-436 breast carcinoma growth inhibition, drug combinations, stronger effect = higher value
[11] = UWB1.289_BRCA1 ovarian cancer growth, cell-based, BGB or cisplatin combinations (AID 1671459); conditions: UWB1.289 BRCA1 ovarian carcinoma, drug combinations, stronger effect = higher value
[12] = human astrocyte viability loss, single and combined drugs, cytotoxicity control for chromothriptic childhood tumor combination screen, cell-based, BGB or cisplatin IC20 combos (AID 1671460); conditions: Human astrocytes, drug combinations, stronger effect = higher value;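 note: cells exposed to compounds for 96 hours before viability readout; 0% = vehicle and 100% = killing control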
[13] = growth inhibition of BT084 medulloblastoma cells, cell-based, ICGC_MB145, cisplatin and BGB IC40 combos (AID 1671461); conditions: drug combinations, stronger effect = higher value;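 note: cells exposed to drugs for 96 hours; 0% = vehicle DMSO and 100% = high DMSO full killing control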
[14] = growth inhibition of RCMB18 medulloblastoma cells, cell-based, cisplatin and BGB IC40 combos (AID 1671462); conditions: stronger effect = higher value;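 note: cells exposed to compound for four days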
[15] = growth inhibition of CRL1545 osteosarcoma cells, cell-based, cisplatin and BGB IC20 combos (AID 1671464); conditions: stronger effect = higher value;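 note: cells exposed to compound for 96 hours before readout; 0% = vehicle DMSO and 100% = high DMSO killing control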
[16] = viability rescue of complex I mutant cybrids, primary screen, cell-based, galactose medium, ATP luminescence (AID 1645843;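 active = z-score of at least 1.8 in each of two replicates, scored against plate mean and spread of sample wells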;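 note: positive z means more ATP and so rescue of galactose-driven cybrid death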); conditions: complex I mutant cybrid cells, 72 h, stronger effect = higher value
[17] = measured here: combination with BGB IC40, at 0.05 µM
[18] = measured here: with BGB IC20 combination, at 0.5 µM
[19] = measured here: with cisplatin IC20 combination, at 0.5 µM
[20] = measured here: combination with cisplatin, at 0.5 µM
[21] = measured here: combination with cisplatin, at 5 µM

CC(C)C(=O)SCCCCCCC(=O)Nc1nc(-c2ccccc2)cs1
inhibition ([1]; at 0.5 µM, stronger effect = higher value): -25.8% (inactive)
inhibition ([1]; measured here: combination with BGB IC20, at 0.005 µM): -14.6%
inhibition ([1]; measured here: combination with BGB IC40, at 0.005 µM): -57.5%
inhibition [1, 17]: -33.9%
inhibition ([1]; measured here: combination with cisplatin, at 0.5 µM, stronger effect = higher value): -38.9%
inhibition ([1]; measured here: combination with cisplatin, at 5 µM, stronger effect = higher value): 85.2%
inhibition ([2]; BGB combo, at 5 µM): 48.9%
inhibition ([2]; at 0.5 µM): 6.91% (inactive)
inhibition ([2]; cisplatin combo, at 5 µM): 45.1%
inhibition [2, 18]: 1.56%
inhibition [2, 19]: 14.6%
inhibition ([2]; single agent, at 5 µM): 57.6%
inhibition ([3]; BGB IC20 combo, at 0.005 µM): 16.1%
inhibition ([3]; BGB IC40 combo, at 0.005 µM): -25.2%
inhibition ([3]; BGB IC40 combo, at 0.05 µM): 31.3%
inhibition ([3]; at 0.5 µM): -31.1% (inactive)
inhibition ([3]; cisplatin combo, at 0.05 µM): 28%
inhibition ([3]; cisplatin combo, at 0.5 µM): -33.4%
inhibition ([3]; cisplatin combo, at 5 µM): -7.7%
inhibition ([3]; measured here: 5 uM single agent, at 5 µM): 4.47%
inhibition ([4]; at 0.5 µM): -22% (inactive)
inhibition [4, 17]: -72.1%
inhibition [4, 20]: -44.8%
inhibition [4, 21]: 68.5%
inhibition ([5]; at 0.5 µM): -4.36% (inactive)
inhibition ([5]; measured here: with BGB IC20, at 0.5 µM): 2.11%
inhibition ([5]; measured here: with BGB IC20, at 5 µM): 19%
inhibition ([5]; measured here: with cisplatin IC20, at 0.5 µM): -21.4%
inhibition ([5]; measured here: with cisplatin IC20, at 5 µM): 38.3%
inhibition ([5]; single agent, at 5 µM): 22.2%
inhibition ([6]; at 0.5 µM): -30.2% (inactive)
inhibition ([6]; measured here: combination with BGB at IC20, at 0.5 µM): -44.3%
inhibition ([6]; measured here: combination with cisplatin at IC20, at 0.5 µM): -19.3%
inhibition ([7]; at 0.5 µM): 4.11% (inactive)
inhibition ([7]; measured here: combo with BGB at IC20, at 0.5 µM): 5.74%
inhibition ([7]; measured here: combo with cisplatin at IC20, at 0.5 µM): 11.7%
inhibition ([8]; at 0.5 µM): 5.55% (inactive)
inhibition ([8]; measured here: inhibition with BGB combination, at 0.05 µM): -30.6%
inhibition ([8]; measured here: inhibition with cisplatin combination, at 0.05 µM): -3.57%
inhibition ([9]; at 0.5 µM): -13.4% (inactive)
inhibition [9, 20]: -25.2%
inhibition [9, 21]: 54.7%
inhibition ([10]; at 0.5 µM): -7.93% (inactive)
inhibition ([10]; measured here: BGB combination, at 0.5 µM): -9.46%
inhibition ([10]; measured here: BGB combination, at 5 µM): 10.2%
inhibition ([10]; measured here: cisplatin combination, at 0.5 µM): -23.5%
inhibition ([10]; measured here: cisplatin combination, at 5 µM): 18.2%
inhibition ([11]; BGB combination, concentration series, at 5 µM): 37.8%
inhibition ([11]; at 0.5 µM): 9.48% (inactive)
inhibition ([11]; cisplatin combination, concentration series, at 5 µM): 66.2%
inhibition ([12]; at 0.5 µM): 31.1% (inactive)
inhibition ([12]; measured here: combo with BGB IC20, at 0.5 µM): 34.6%
inhibition ([12]; measured here: combo with cisplatin IC20, at 0.5 µM): 18.5%
inhibition ([13]; at 0.5 µM): -9.26% (inactive)
inhibition ([13]; cisplatin combination, at 0.5 µM): -8.48%
inhibition ([13]; cisplatin combination, at 5 µM): 42.4%
inhibition ([13]; measured here: BGB IC40 combination 0.05 uM, at 0.05 µM): -39.7%
inhibition ([13]; single agent, at 5 µM): 71.8%
inhibition ([14]; at 0.5 µM): -9.74% (inactive)
inhibition ([14]; cisplatin combo, at 5 µM): 41%
inhibition ([14]; measured here: BGB IC40 combination, at 0.05 µM): 12.2%
inhibition [14, 20]: -9.58%
inhibition ([14]; single agent, at 5 µM): 36.3%
inhibition ([15]; at 0.5 µM): 33.1% (inactive)
inhibition [15, 18]: 24.9%
inhibition [15, 19]: 36.2%
inhibition ([15]; single agent, at 0.05 µM): 0.931%
inhibition ([15]; single agent, at 5 µM): 46.6%

Cc1nsc(NC(=O)N2CCCN(c3ccccc3)CC2)n1
z-score [16]: -0.19 (inactive)
